Results filed as inconclusive are left out. Active and inactive are the calls of the source. Rule for the calls, unless noted: active = hit-call score of the fitted dose curve at least 0.9, where 1 is the maximum; inactive = score below 0.9.
Legend:
[1] = target: Myc proto-oncogene protein (Homo sapiens) (UniProt P01106); test: ATG_Myc_CIS: Attagene CIS-FACTORIAL HepG2 Assay for human Myelocytomatosis (Myc) Proto-Oncogene Transcription Factor (AID 2282990); conditions: HepG2, Attagene cis-reporter transcription factor activity; actives raise or lower the signal
Sequence of Myc proto-oncogene protein (Homo sapiens) (P01106 whole entry, looked up): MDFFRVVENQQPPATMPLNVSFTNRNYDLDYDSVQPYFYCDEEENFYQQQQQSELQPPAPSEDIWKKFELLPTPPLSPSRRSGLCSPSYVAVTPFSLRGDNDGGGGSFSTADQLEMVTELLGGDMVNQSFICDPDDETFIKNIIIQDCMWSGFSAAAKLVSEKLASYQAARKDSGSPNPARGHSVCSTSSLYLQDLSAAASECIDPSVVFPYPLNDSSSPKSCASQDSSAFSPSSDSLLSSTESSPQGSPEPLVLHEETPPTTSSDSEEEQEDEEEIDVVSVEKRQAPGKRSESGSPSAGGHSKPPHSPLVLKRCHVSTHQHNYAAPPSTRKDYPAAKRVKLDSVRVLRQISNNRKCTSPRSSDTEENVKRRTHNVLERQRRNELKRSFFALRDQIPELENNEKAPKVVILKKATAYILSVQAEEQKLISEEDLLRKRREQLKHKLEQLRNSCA
How it was run: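 DMSO-normalised, bidirectionally fitted reporter mRNA signal. HepG2 cells transfected with cis reporter constructs, treated 24 h; transcripts detected by RT-PCR, 6-FAM primer extension and CE.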

[2] = ATG_NF_kB_CIS: Attagene CIS-FACTORIAL HepG2 Assay for human Nuclear Factor Kappa B (NF-kB) (AID 2282991); conditions: HepG2 Attagene cis-factorial NF-kB reporter mRNA; actives raise or lower the signal
How it was run: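 DMSO served as negative control and baseline for bidirectional curve fitting. Transiently transfected HepG2 cells were dosed for 24 h, then reporter transcripts were measured by RT-PCR with capillary electrophoresis detection.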

[3] = ATG_NRF2_ARE_CIS: Attagene CIS-FACTORIAL HepG2 Assay for human Nuclear Factor Erythroid 2 Related Factor 2 (NFR2) response to Antioxidant Response Elements (ARE) (AID 2282992); conditions: HepG2 Attagene ARE/NRF2 reporter, transcription factor activity; actives raise or lower the signal;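 for AC50: reporter mRNA level measured by RT-PCR and capillary electrophoresis fluorescence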
How it was run: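 Multiplexed reporter mRNA profiling in HepG2 after a 24 h chemical exposure. Curves fitted in both directions relative to DMSO negative control.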

[4] = ATG_Oct_MLP_CIS: Attagene CIS-FACTORIAL HepG2 Assay for human Octamer-Binding Transcription Factor (Oct) (AID 2282993); conditions: HepG2 Attagene cis-factorial Oct reporter, mRNA; actives raise or lower the signal
How it was run: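 Using HepG2 cells bearing transfected cis-reporter constructs, mRNA induction was read after 24 h by fluorescent RT-PCR and capillary electrophoresis, with DMSO defining baseline for gain- or loss-of-signal fits.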

[5] = target: Cellular tumor antigen p53 (Homo sapiens) (UniProt P04637); test: ATG_p53_CIS: Attagene CIS-FACTORIAL HepG2 Assay for human p53 Transcription Factor (AID 2282994); conditions: HepG2 p53 cis-element reporter, Attagene mRNA; actives raise or lower the signal
Sequence of Cellular tumor antigen p53 (Homo sapiens) (P04637 whole entry, looked up): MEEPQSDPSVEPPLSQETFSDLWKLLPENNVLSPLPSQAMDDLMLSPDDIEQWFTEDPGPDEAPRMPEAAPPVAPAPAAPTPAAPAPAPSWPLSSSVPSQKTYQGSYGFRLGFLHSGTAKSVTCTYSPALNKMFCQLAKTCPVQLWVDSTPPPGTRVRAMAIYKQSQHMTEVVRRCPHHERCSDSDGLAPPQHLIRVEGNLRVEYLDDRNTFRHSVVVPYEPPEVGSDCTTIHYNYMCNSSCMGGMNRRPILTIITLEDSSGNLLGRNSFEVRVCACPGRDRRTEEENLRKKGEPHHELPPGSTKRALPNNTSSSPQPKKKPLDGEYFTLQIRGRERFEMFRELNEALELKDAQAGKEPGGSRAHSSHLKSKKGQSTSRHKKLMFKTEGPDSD
How it was run: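 Multiplexed reporter mRNA assay in human HepG2 liver cells; cis-regulated units report endogenous factor activity. Values come from bidirectional curve fitting against DMSO negative control after 24 h treatment.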

[6] = BSK_3C_TissueFactor: BioMAP Diversity Plus: 3C Assay for Tissue Factor Biomarker Activity (AID 2282997); conditions: BioMAP 3C HUVEC, tissue factor biomarker readout; actives raise or lower the signal
How it was run: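 Human vascular primary cells (umbilical vein endothelium) received test chemical; Tissue Factor was determined by ELISA at 24 h, and both gain and loss of signal versus DMSO were fitted.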

[7] = BSK_3C_uPAR: BioMAP Diversity Plus: 3C Assay for Urokinase-type plasminogen activator receptor (uPAR) Biomarker Activity (AID 2282998); conditions: BioMAP 3C HUVEC, uPAR biomarker ELISA; actives raise or lower the signal
How it was run: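 In this endothelial cell-based assay, human umbilical vein primary cells were treated with chemicals and harvested at 24 h. uPAR was quantified using ELISA, with gains or losses fitted relative to DMSO controls.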

[8] = BSK_4H_Eotaxin3: BioMAP Diversity Plus: 4H Assay for Eotaxin 3 Biomarker Activity (AID 2283000); conditions: primary human endothelial cells (HUVEC); actives raise or lower the signal
How it was run: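 Readout is Eotaxin-3 (CCL26) level by ELISA in primary human umbilical vein endothelial cells harvested 24 h after chemical exposure; activity fitted in both directions against DMSO control.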

[9] = target: human Peroxisome Proliferator-activated Receptor alpha (PPARa), PPARA (gene 5465) (UniProt Q07869); test: ATG_PPARa_TRANS: Attagene TRANS-FACTORIAL HepG2 Assay for human Peroxisome Proliferator-activated Receptor alpha (PPARa) (AID 2283001; active = hit-call score of the fitted dose curve at least 0.9, where 1 is the maximum;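 for AC50: potency for gain of reporter signal over DMSO so agonist or activator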)
Sequence of human Peroxisome Proliferator-activated Receptor alpha (PPARa), PPARA (gene 5465) (Q07869 whole entry, looked up, the tested form may be a part): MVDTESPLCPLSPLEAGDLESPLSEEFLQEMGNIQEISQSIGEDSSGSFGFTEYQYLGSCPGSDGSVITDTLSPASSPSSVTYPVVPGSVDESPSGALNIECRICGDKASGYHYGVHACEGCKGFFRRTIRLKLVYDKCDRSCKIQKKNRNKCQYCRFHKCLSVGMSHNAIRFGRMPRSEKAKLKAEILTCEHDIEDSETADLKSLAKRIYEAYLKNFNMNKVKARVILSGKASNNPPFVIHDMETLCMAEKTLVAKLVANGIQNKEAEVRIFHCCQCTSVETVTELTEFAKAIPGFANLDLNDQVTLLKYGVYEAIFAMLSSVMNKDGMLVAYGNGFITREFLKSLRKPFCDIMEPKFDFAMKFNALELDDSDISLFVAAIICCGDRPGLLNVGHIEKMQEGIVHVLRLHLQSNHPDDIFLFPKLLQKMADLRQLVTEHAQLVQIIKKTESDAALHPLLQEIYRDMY
How it was run: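 Gain-of-signal endpoint: reporter mRNA induction relative to DMSO, detected by fluorescent RT-PCR and capillary electrophoresis. HepG2 cells transiently carried GAL4-UAS-driven reporter units plus NR-Gal4 fusion; exposure lasted 24 h.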

[10] = read-out: Intercellular Adhesion Molecule 1 (ICAM1), ICAM1 (gene 3383); test: BSK_3C_ICAM1: BioMAP Diversity Plus: 3C Assay for Intercellular Adhesion Molecule 1 (ICAM1) Biomarker Activity (AID 2283003); conditions: primary human endothelial cells (HUVEC); actives raise or lower the signal
How it was run: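 ICAM-1 levels measured by ELISA after HUVEC cultures in the 3C system had been dosed for 24 h. Gain or loss of signal relative to DMSO was fitted in both directions.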

[11] = BSK_3C_Proliferation: Cell Proliferation Assessment in the BioMAP Diversity Plus: 3C Assay (AID 2283006); conditions: primary human endothelial cells (HUVEC);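 for AC50: potency may reflect either rise or fall in cell number versus DMSO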
How it was run: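 Read-out is total protein by SRB absorbance at 560 nm, taken as a proxy for relative cell number. Primary human umbilical vein endothelium cultured below confluence was dosed for 48 h, TCA-fixed and SRB-stained; curves were fitted bidirectionally versus DMSO.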

[12] = target: Peroxisome proliferator-activated receptor gamma (Homo sapiens) (UniProt P37231); test: ATG_PPARg_TRANS: Attagene TRANS-FACTORIAL HepG2 Assay for human Peroxisome Proliferator-activated Receptor-gamma (PPARg) (AID 2283007; active = hit-call score of the fitted dose curve at least 0.9, where 1 is the maximum)
Sequence of Peroxisome proliferator-activated receptor gamma (Homo sapiens) (P37231 whole entry, looked up, the tested form may be a part): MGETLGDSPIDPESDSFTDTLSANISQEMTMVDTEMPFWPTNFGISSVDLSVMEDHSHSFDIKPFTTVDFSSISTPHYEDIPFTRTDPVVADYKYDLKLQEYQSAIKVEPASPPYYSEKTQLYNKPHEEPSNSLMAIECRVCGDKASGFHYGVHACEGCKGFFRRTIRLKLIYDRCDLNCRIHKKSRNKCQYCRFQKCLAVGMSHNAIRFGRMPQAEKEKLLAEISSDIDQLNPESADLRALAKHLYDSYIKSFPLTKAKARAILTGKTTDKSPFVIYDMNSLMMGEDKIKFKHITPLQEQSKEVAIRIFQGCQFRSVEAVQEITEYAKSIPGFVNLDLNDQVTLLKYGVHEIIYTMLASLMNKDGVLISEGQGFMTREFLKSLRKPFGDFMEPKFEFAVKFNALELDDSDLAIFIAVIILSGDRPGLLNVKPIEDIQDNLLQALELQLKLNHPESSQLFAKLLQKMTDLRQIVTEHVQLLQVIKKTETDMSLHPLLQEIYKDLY
How it was run: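 Chimeric NR-Gal4 transactivation is measured in transiently transfected HepG2 cells by reporter mRNA induction at 24 h. Detection uses RT-PCR with fluorescent labelling and capillary electrophoresis; DMSO defines baseline.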

[13] = target: Nuclear receptor subfamily 1 group I member 2 (Homo sapiens) (UniProt O75469); test: ATG_PXR_TRANS: Attagene TRANS-FACTORIAL HepG2 Assay for human Pregnane X Receptor (PXR) (AID 2283008; active = hit-call score of the fitted dose curve at least 0.9, where 1 is the maximum)
Sequence of Nuclear receptor subfamily 1 group I member 2 (Homo sapiens) (O75469 whole entry, looked up, the tested form may be a part): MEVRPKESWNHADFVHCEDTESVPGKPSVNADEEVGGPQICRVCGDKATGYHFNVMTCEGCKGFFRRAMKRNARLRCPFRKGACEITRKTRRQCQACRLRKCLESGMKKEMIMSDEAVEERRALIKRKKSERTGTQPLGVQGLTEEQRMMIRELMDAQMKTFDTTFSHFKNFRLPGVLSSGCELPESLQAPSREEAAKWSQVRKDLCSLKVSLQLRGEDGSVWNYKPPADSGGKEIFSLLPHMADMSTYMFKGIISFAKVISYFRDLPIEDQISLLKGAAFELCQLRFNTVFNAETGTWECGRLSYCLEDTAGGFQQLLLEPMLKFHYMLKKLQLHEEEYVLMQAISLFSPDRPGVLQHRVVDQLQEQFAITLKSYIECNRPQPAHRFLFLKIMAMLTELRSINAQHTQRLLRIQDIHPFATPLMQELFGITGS
How it was run: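 Measures mRNA induction of a GAL4-UAS-driven reporter in human HepG2 cells transiently expressing PXR fused to Gal4, following 24 h treatment. DMSO served as negative control and baseline.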

[14] = target: human Peroxisome Proliferator-activated Receptor delta (PPARd), PPARD (gene 5467) (UniProt Q03181); test: ATG_PPARd_TRANS: Attagene TRANS-FACTORIAL HepG2 Assay for human Peroxisome Proliferator-activated Receptor delta (PPARd) (AID 2283002; active = hit-call score of the fitted dose curve at least 0.9, where 1 is the maximum)
Sequence of human Peroxisome Proliferator-activated Receptor delta (PPARd), PPARD (gene 5467) (Q03181 whole entry, looked up, the tested form may be a part): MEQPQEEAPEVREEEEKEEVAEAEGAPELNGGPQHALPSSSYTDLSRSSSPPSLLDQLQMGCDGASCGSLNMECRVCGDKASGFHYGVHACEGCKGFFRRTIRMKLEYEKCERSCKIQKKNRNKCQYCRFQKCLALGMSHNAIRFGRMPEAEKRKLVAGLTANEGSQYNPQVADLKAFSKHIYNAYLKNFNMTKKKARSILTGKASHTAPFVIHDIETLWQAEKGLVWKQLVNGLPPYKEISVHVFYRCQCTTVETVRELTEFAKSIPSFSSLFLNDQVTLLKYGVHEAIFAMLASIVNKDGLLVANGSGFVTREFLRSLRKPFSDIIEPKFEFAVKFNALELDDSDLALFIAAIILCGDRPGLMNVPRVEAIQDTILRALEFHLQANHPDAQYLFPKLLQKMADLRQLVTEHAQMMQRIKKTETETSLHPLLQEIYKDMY
How it was run: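 Measured quantity: GAL4-UAS reporter transcript induction in HepG2 after 24 h chemical dosing, with NR-Gal4 chimeras supplied by transient transfection. Detection by RT-PCR and capillary electrophoresis; upward fit against DMSO.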

[15] = target: human Retinoic Acid Receptor gamma (RARg), RARG (gene 5916) (UniProt P13631); test: ATG_RARg_TRANS: Attagene TRANS-FACTORIAL HepG2 Assay for human Retinoic Acid Receptor gamma (RARg) (AID 2283009; active = hit-call score of the fitted dose curve at least 0.9, where 1 is the maximum)
Sequence of human Retinoic Acid Receptor gamma (RARg), RARG (gene 5916) (P13631 whole entry, looked up): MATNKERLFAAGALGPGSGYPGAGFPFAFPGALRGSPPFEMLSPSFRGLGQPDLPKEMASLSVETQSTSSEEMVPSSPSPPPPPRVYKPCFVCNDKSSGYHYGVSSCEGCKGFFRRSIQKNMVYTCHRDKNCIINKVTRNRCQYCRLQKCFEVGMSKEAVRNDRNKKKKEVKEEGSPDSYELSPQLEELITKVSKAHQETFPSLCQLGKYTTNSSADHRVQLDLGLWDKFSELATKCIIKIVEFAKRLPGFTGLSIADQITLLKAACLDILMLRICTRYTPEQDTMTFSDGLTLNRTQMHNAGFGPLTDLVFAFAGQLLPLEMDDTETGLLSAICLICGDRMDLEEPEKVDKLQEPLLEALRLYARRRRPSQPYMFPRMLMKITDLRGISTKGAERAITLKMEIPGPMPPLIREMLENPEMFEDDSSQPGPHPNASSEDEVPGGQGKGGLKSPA
How it was run: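 Transient transfection of HepG2 with multi-reporter constructs, then 24 h chemical treatment. Total RNA isolated, reverse-transcribed, PCR-amplified, fluorescently labelled and resolved by capillary electrophoresis; activity scored as mRNA induction versus DMSO.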

[16] = target: human RAR-related Orphan Receptor gamma (RORg), RORC (gene 6097) (UniProt P51449); test: ATG_RORg_TRANS: Attagene TRANS-FACTORIAL HepG2 Assay for human RAR-related Orphan Receptor gamma (RORg) (AID 2283011; active = hit-call score of the fitted dose curve at least 0.9, where 1 is the maximum)
Sequence of human RAR-related Orphan Receptor gamma (RORg), RORC (gene 6097) (P51449 whole entry, looked up, the tested form may be a part): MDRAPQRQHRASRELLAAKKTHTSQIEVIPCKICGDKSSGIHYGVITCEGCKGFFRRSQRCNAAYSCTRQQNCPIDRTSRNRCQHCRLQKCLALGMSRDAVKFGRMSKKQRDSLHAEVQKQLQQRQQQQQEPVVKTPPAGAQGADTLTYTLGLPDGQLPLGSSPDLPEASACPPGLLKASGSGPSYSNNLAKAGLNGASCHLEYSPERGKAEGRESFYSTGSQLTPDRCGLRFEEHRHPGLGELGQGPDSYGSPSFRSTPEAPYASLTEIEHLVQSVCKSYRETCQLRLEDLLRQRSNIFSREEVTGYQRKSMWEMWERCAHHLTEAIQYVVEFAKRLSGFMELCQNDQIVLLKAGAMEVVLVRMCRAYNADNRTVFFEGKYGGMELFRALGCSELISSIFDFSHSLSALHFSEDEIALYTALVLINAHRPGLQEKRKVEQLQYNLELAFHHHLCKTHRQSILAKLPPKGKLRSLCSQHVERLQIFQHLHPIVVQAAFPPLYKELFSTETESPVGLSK
How it was run: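 Transient MRTU transfection of HepG2 (TRANS format, exogenous NR-Gal4 chimera). 24 h dosing. Total RNA → oligo(dT) RT → PCR → 6-FAM labelling → HpaI cut → CE. Gain vs DMSO.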

[17] = target: human RAR-related Orphan Receptor beta (RORb), RORB (gene 6096) (UniProt Q92753); test: ATG_RORb_TRANS: Attagene TRANS-FACTORIAL HepG2 Assay for human RAR-related Orphan Receptor beta (RORb) (AID 2283010; active = hit-call score of the fitted dose curve at least 0.9, where 1 is the maximum)
Sequence of human RAR-related Orphan Receptor beta (RORb), RORB (gene 6096) (Q92753 whole entry, looked up, the tested form may be a part): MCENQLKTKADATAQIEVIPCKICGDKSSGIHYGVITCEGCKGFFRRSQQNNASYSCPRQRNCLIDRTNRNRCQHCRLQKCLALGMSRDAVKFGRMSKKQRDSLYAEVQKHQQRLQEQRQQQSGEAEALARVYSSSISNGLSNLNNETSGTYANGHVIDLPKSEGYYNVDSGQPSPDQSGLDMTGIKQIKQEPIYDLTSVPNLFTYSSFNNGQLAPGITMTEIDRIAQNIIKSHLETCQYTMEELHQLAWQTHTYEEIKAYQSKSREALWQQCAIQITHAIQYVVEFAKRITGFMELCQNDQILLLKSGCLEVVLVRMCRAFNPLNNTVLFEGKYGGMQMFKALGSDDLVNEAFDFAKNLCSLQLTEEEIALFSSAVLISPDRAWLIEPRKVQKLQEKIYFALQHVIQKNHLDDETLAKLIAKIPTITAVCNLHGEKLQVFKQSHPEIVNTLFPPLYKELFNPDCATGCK
How it was run: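 Readout is reporter-gene mRNA induction, detected as fluorescence after RT-PCR and capillary electrophoresis, fitted for gain of signal against DMSO controls. Transiently transfected HepG2 liver cells carrying GAL4-UAS reporter constructs were treated for 24 hours.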

[18] = target: human Retinoic Acid Receptor beta (RARb), RARB (gene 5915) (UniProt P10826); test: ATG_RARb_TRANS: Attagene TRANS-FACTORIAL HepG2 Assay for human Retinoic Acid Receptor beta (AID 2283004; active = hit-call score of the fitted dose curve at least 0.9, where 1 is the maximum)
How it was run: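 Readout is reporter mRNA induction: RNA reverse-transcribed, PCR-amplified, FAM-labelled, HpaI-cut and resolved by capillary electrophoresis. Transiently transfected HepG2 cells carrying exogenous NR–Gal4 chimeras were dosed for 24 h; activity fitted upward relative to DMSO.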

[19] = target: Retinoic acid receptor alpha (Homo sapiens) (UniProt P10276); test: ATG_RARa_TRANS: Attagene TRANS-FACTORIAL HepG2 Assay for human Retinoic Acid Receptor alpha (RARa) (AID 2283005; active = hit-call score of the fitted dose curve at least 0.9, where 1 is the maximum;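 note: potency for increased reporter signal meaning RARa activation over DMSO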)
Sequence of Retinoic acid receptor alpha (Homo sapiens) (P10276 whole entry, looked up, the tested form may be a part): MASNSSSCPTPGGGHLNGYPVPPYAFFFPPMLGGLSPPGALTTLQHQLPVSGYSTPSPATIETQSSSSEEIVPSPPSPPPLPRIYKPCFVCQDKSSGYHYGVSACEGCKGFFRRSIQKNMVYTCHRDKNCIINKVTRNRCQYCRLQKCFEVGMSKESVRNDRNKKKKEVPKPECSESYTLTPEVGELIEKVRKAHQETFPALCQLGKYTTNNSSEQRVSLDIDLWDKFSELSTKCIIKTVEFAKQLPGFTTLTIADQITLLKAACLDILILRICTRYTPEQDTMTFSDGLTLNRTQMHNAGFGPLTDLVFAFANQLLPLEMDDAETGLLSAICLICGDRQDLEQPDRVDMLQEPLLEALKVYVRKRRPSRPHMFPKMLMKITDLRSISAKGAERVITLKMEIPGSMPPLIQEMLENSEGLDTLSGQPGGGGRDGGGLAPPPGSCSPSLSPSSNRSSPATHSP
How it was run: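 HepG2 cells transiently transfected with multiple reporter units expressing chimeric RARα-GAL4 fusion, with GAL4-UAS-driven reporters. After 24 h compound exposure, reporter mRNA induction quantified by RT-PCR and capillary electrophoresis with fluorescent labeling; gain-of-signal fitted relative to DMSO control.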

[20] = BSK_3C_VCAM1: BioMAP Diversity Plus: 3C Assay for Vascular cell adhesion molecule 1 (VCAM1) Biomarker Activity (AID 2282999); conditions: BioMAP 3C HUVEC, VCAM1 ELISA, cytokine-stimulated; actives raise or lower the signal
How it was run: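 Human umbilical vein endothelial cells were dosed with compound for 24 h, after which cell-surface VCAM-1 was quantified by ELISA. Bidirectional curve fitting used DMSO as negative control and activity baseline.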

Measured: AC50

O=[N+]([O-])c1cccc2ccccc12
active: [3] 23.7 µM | [13] 30.4 µM
not listed: [14] | [15] | [16] | [17] | [18] | [19] | [20]
inactive: all other assays above

C=CCCl
inactive: [1] | [2] | [3] | [4] | [5] | [9] | [14] | [12] | [13] | [15] | [16]

O=C(CCl)NCO
active: [3] 65.2 µM
not listed: [9] | [12] | [17] | [18] | [19] | [20]
inactive: all other assays above

CC(C)(COCC1CO1)COCC1CO1 (stereo not given)
active: [3] 49.8 µM | [6] 3.97 µM | [11] 20 µM
not listed: [9] | [15] | [16] | [17] | [18] | [19] | [20]
inactive: all other assays above

CCN(CC)C(=O)C(Cl)=C(C)OP(=O)(OC)OC
active: [3] 38.6 µM
not listed: [13] | [15] | [18] | [19] | [20]
inactive: all other assays above

O=C1c2ccccc2C(=O)C1C(=O)C(c1ccccc1)c1ccc(Cl)cc1 (stereo not given)
active: [1] 27.1 µM | [2] 26.3 µM | [3] 3.96 µM | [4] 6.7 µM | [19] 26.1 µM | [12] 3.11 µM | [13] 2.45 µM
inactive: [5] | [9] | [14] | [18] | [15] | [17]

Cc1ccccc1OP(=O)(Oc1ccccc1)Oc1ccccc1
active: [3] 12.3 µM | [6] 20 µM | [7] 35.3 µM | [20] 20 µM | [8] 28.7 µM | [11] 20 µM | [12] 3.74 µM
inactive: [1] | [2] | [4] | [5] | [9] | [10]

O=C(O)c1cc(I)cc(I)c1I
active: [3] 100 µM | [9] 17.3 µM | [12] 11.9 µM
inactive: [1] | [2] | [4] | [5] | [14]

— PubChem BioAssay (EPA / NIEHS)
